Most compounds without a hit are left out; they make up all but 7.9% or so of the library.
HCMV inh: blocks human cytomegalovirus replication | AID 1259415 | HFF cells, HCMV-luciferase reporter, 72 h; hits give low values | activity change, negative = inhibition, % at 57.5 µM | 4.5% of 410,000 active; in the data active = activity change below about -60%; inconclusive = no clear call, values can overlap the other calls; inactive = above about -39%
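After 16 h attachment at 37C, HFF cells received test compound and HCMV-luciferase (1 PFU/cell); reporter luminescence read 72 h later, data normalized against buffer-only and known inhibitor Salinomycin.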
Marburg entry inh: Marburg virus entry inhibition. Marburg virus pseudotyped entry inhibition, cell reporter. Potency, µM (highest dose often 37.8 µM), without a hit: at the highest dose activity change, negative = inhibition, hits mostly inhibitors. 1.8% of 300,000 active. AID 540276; calls by dose curve; tested in HEK293 cells; also: potency is read from the fitted curve at half-maximal effect
Lassa entry inh: Lassa virus entry inhibition; Lassa virus pseudotype entry inhibition, cell reporter; Potency, µM (doses to about 37.9 µM), for the others: at the highest dose activity change, negative = inhibition, hits mostly inhibitors; 1.2% of 300,000 active; AID 540256; calls by dose curve; tested in HEK293 cells; also: potency is read from the fitted curve at half-maximal effect; nearly all actives have a fitted effect of over 50% in size
HCV inhibitor: blocks hepatitis C virus; Huh7.5.1 HCVcc-Cre infection, luciferase reporter, 44 h; Potency, µM (top dose mostly 41.8 µM), without a hit: top-dose activity change, negative = inhibition, most hits filed as inhibitors; 3.4% of 340,000 active; active = well fitted inhibition curve with a large enough effect; inconclusive = small, poorly fitted or top-dose-only effect, or another doubt; inactive = no such curve, though single readings can be large or run the other way; also: potency is read from the fitted curve at half-maximal effect
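1,000 cells/well; 4 h culture; + compound; + HCVcc-Cre (~0.5 moi); 44 h; luciferase substrate, RT 15 min; read 15 sec.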
FMDV antiviral: blocks foot and mouth disease virus | FMDV antiviral cell-based qHTS | Potency, µM (highest dose often 57.9 µM), for the others: top-dose activity change, negative = inhibition, most hits filed as inhibitors | 1.2% of 410,000 active; calls by dose curve; tested in HEK293T cells; also: read-out not given here; potency is read from the fitted curve at half-maximal effect; nearly all actives have a fitted effect of over 45% in size
* = called active by the depositor; ? = inconclusive; . = no result given; [ ] = dose if it differs, or a comment. % is scaled to controls: 0 for no effect and ±100 for the full control effect.

SMILES	HCMV inh	Marburg entry inh	Lassa entry inh	HCV inhibitor	FMDV antiviral
CCOC(=O)N1CCN([C@@H]2OC(=O)c3ccccc32)CC1	.	23%[46.1 µM]	.	.	.
CC1=CC=CC2=NC(=O)CC(C)(C(=O)N(CC(=O)NC3CCCC3)c3ccc(F)cc3)N12 (stereo not drawn)	-82*	?	.	-20%	-1%
CCOC(=O)[C@@H](CC(=O)O)N1CCCCC1	.	2%	.	.	.
O=C(CSc1ccccc1)N/N=C/c1ccccc1O	?	?	?	?	25%
O=C(COC(=O)C1(c2ccc(F)cc2)CCCC1)N1CCN(C(=O)c2ccco2)CC1	-106*	-7%	-19%	?	?
Cc1ccn2c(-c3csc(NCc4ccco4)n3)c(C)nc2c1	-68*	0%	0%	?	?
Cc1nn(C)c(C)c1/C=C(/C(=O)C(C)(C)C)n1cncn1	-98*	?	?	-8%	-15%
O=C(O)Cc1csc(-c2ccccc2)n1	-63*	-7%[46.1 µM]	9%[46.1 µM]	-8%	17%
CCc1nn(C(C)C(=O)Nc2cccc(C)c2C)c(=O)c2cc3occc3n12 (stereo not drawn)	-35	-24%	2%	11µM*	2%
CCc1cccc(C)c1NC(=O)c1cc(S(=O)(=O)N(C)Cc2ccccc2)ccc1F	?	.	19%[46.1 µM]	.	?
COc1ccc(S(=O)(=O)NCCc2sc3nc(-c4ccc(C)cc4)nn3c2C)cc1C	-94*	.	-34%[46.1 µM]	.	4%
Cc1ccccc1Nc1c(-c2ccc(O)cc2)nc2c(C)cccn12	-16	8%[46.1 µM]	-12%[46.1 µM]	.	-9%
COc1ccc(C(=O)CC(=O)Nc2ccc([N+](=O)[O-])cc2)cc1	?	.	.	11µM*	-12%
CCCCN(CC)C(=O)c1cc2cc3ccc(OC)cc3nc2o1	17	?	-14%	?	7%
CCOc1cc(Cl)c(NC(C)=O)cc1OCC	-63*	8%	10%	?	-19%
CC(C)C[C@H]1CN=C(Nc2ccccc2)N1CCCC1CCCC1	-70*	.	.	?	?
COc1ccc(CNC(=O)c2sc3nc4n(c(=O)c3c2C)CCCC4)cc1	-13	.	-2%[46.1 µM]	.	12%
C/C(=N\Nc1nc(C)cc(-c2ccccc2)n1)c1ccc(F)cc1	-26	.	.	?	-1%
COc1ccc(/C=C2\CCCC3C2=NN(C(=O)COC(=O)CNC(=O)c2ccccc2)C3c2ccc(OC)cc2)cc1 (stereo not drawn)	34	?	?	0%	-11%
COc1ccc(OC)c(NC(=O)Cn2cc(C#N)c3cc(Br)ccc32)c1	-66*	-26%	-11%	?	?
CCOc1ccc(CCNC(=O)c2ccc3c(c2)c(C)c(C)n3Cc2ccccc2)cc1OCC	?	.	?	.	-19%
C#CCOc1ccc(C2C3=C(COC3=O)Nc3cc4c(cc32)OCO4)cc1OC (stereo not drawn)	-82*	?	?	-17%	-12%
Cc1cc(O)cc2c1C1CCC3(C)C(=O)CCC3C1C=C2 (stereo not drawn)	-97*	?	2%[46.1 µM]	-17%	22%
CCc1ccc(S(=O)(=O)c2nnn3c2nc(NCc2cccc(OC)c2)c2cc(Cl)ccc23)cc1	-1	-29%[46.1 µM]	.	.	17%
CCc1ccn2cc(-c3ccc4c(c3)OCO4)nc2c1	-78*	?	0.89µM*	?	8.9µM*
SMILES	HCMV inh	Marburg entry inh	Lassa entry inh	HCV inhibitor	FMDV antiviral
N#Cc1nc(-c2cccs2)oc1NCc1ccccc1	16	6%[46.1 µM]	18%	6%	10%
Cc1ccc(C)c(N2CCN(C(=O)Nc3ccc4c(c3)N(C)C(=O)CS4)CC2)c1	-16	.	.	10µM*	16µM*
O=C(CCl)Nc1sccc1C(=O)c1ccccc1	-14	9%[46.1 µM]	9%	2%	20µM*
O=C(Nc1ccc(F)cc1)c1cc(S(=O)(=O)N2CCCCC2)cs1	-84*	?	?	?	?
CCCCn1c(-c2ccc(Cl)c(Cl)c2)nc2cc3[nH]c(=O)c(C(C)C)nc3cc21	0	.	.	-14%	-19%
Cc1ccc(OCC(O)Cn2c3ccccc3c3ccccc32)cc1 (stereo not drawn)	-34	-55%	?	?	.
C=C(C)CNC(=S)N=Nc1c(O)[nH]c2ccc([N+](=O)[O-])cc12	-15	-16%[46.1 µM]	-24%	25µM*	-18%

Bioassay records (PubChem)
